# Only some compounds are listed: those with a hit (about 21% of all), similar ones and a draw of the others.
# RORg inh = qHTS for inhibitors of ROR gamma transcriptional activity; 310,000 compounds, 5.4% hits; Potency, µM (titrated, usually from 53.6 µM), inactives show top-dose activity change, negative = inhibition, usual class: inhibitors; Drosophila S2 Gal4-RORgamma UAS-luciferase reporter, 20 h; further: potency means the concentration at half of the fitted maximal effect; nearly all actives have a fitted effect of over 60% in size
# Target sequence (P51450 whole entry, looked up, the tested form may be a part): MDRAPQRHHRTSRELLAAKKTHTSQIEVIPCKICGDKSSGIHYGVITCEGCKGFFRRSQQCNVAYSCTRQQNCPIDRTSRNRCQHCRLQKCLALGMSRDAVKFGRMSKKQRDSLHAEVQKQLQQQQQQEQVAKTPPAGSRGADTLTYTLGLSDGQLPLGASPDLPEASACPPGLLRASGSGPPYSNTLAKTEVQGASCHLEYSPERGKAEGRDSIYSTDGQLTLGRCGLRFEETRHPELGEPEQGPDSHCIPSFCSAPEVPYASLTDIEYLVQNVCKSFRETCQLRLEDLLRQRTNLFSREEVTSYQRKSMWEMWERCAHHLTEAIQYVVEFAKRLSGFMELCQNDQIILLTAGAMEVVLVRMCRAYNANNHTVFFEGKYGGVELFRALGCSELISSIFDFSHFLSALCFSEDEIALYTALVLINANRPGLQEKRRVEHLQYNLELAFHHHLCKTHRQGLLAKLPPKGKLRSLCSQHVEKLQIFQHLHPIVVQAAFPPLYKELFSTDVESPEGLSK
#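 Schneider cells (Drosophila), stable Gal4 DBD–ROR gamma + UAS-luc; 1 hr cmpd preincubation; Cu2+ induction 700 uM final; 20 hr ambient; luminescence.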
# IL-1B inflam inh = qHTS for Inhibitors of Inflammasome Signaling: IL-1-beta AlphaLISA Primary Screen; 360,000 compounds, 4.7% hits; activity change, % at 57.5 µM; AID 743279, 2014; THP-1 LPS/ATP IL-1B secretion, AlphaLISA, 16 h; active compounds read low; in the data active means activity change below about -50%; inconclusive means mostly about -30% to -49%
#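 THP-1 cells pretreated 1 hr with compounds (up to 57.5 uM final), then stimulated with LPS (250 ng/mL final) plus ATP (1.25 mM final); secreted IL-1B measured by AlphaLISA after 16 hr, decreased signal indicating inhibition.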
# ELG1 DNA repair = qHTS screen for small molecules that inhibit ELG1-dependent DNA repair in human embryonic kidney (HEK293T) cells expressing luciferase-tagged ELG1. AID 504467, 2011. HEK293T ELG1-luciferase reporter, luminescence, 16 h; DNA damage induced by 5-fluorouridine. Potency, µM (series often up to 46.1 µM), for the others: top-dose activity change, negative = inhibition, actives largely listed as inhibitors. 330,000 compounds, 2.3% hits; further: potency means the concentration at half of the fitted maximal effect; nearly all actives have a fitted effect of over 55% in size
#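 Luminescence from the luciferase reporter, measured 30 min after ONE-Glo reagent at room temperature, was the read-out. Beforehand, 2,000 cells per well were exposed for 16 hr at 37 °C to 5-fluorouridine together with compound or vehicle.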
# DT40 TDP1 no CPT = qHTS for Inhibitors of human tyrosyl-DNA phosphodiesterase 1 (TDP1): qHTS in cells in absence of CPT. DT40 Tdp1-/- hTDP1 cells, no CPT, ATP luminescence, 48 h. Potency, µM (top dose mostly 46.2 µM), for the others: top-dose activity change, negative = growth inhibition, usual class: inhibitors. 420,000 compounds, 15% hits. AID 686978, 2013; further: potency means the concentration at half of the fitted maximal effect; nearly all actives have a fitted effect of over 55% in size
#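 Chicken DT40 Tdp1-/- cells complemented with human TDP1, screened without camptothecin (DMSO vehicle only), 400 cells/well. Compounds pin-transferred, cells incubated at 37 °C for at least 48 hr. Growth read as ATP-dependent luminescence (CellTiter-Glo, 30 min at RT).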
# VP16 counter = VP16 counterscreen qHTS for inhibitors of ROR gamma transcriptional activity. Drosophila S2 Gal4-VP16 UAS-luciferase, luminescence, 20 h. Potency, µM (highest dose often 53.6 µM), inactives show top-dose activity, negative = inhibition, usual class: inhibitors. 310,000 compounds, 3.5% hits. AID 2546, 2010;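 further: Gal4-VP16 expression switched on by copper sulfate through the metallothionein promoter; potency means the concentration at half of the fitted maximal effect; nearly all actives have a fitted effect of over 50% in size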
# DT40 TDP1 CPT = qHTS for Inhibitors of human tyrosyl-DNA phosphodiesterase 1 (TDP1): qHTS in cells in presence of CPT. chicken DT40 Tdp1-/-;hTDP1 cells + 20 nM CPT, ATP luminescence, 48 h. Potency, µM (titrated, usually from 46.2 µM), for inactives: top-dose activity change, negative = growth inhibition, usual class: inhibitors. 420,000 compounds, 12% hits. AID 686979, 2013; further: potency means the concentration at half of the fitted maximal effect; nearly all actives have a fitted effect of over 55% in size
#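 Chicken DT40 Tdp1-/- cells complemented with human TDP1, 400 cells/well, exposed to compounds plus 20 nM camptothecin for at least 48 h at 37 C; viability read as ATP content by CellTiter-Glo luminescence.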
# * = called active by the depositor; ? = inconclusive; / = no result shown. Unless noted, the call rests on the fitted dose curve; in most records, active means well fitted curve in the direction sought with a large enough effect; inconclusive means small, poorly fitted or top-dose-only effect, or another doubt; inactive means no such curve, though single readings can be large; an effect the other way counts as inactive or inconclusive. On the % scale 0 is the no-effect control and ±100 the full control effect.
SMILES,RORg inh,IL-1B inflam inh,ELG1 DNA repair,DT40 TDP1 no CPT,VP16 counter,DT40 TDP1 CPT
Cc1nc(Nc2nc(-c3ccccc3)cc(=O)[nH]2)nc2ccccc12,/,-64.5*,/,16.4µM*,/,20.6µM*
Cc1[nH]c2ccc(C(=O)OC(C)C(=O)NCc3ccccc3)cc2c1C (stereo unspecified),/,-56.5*,?,6.51µM*,/,13µM*
COCCNC(=O)CCCn1c(=O)[nH]c2ccsc2c1=O,/,/,/,-9.4%,/,-1.0%
CCOc1ccc(N=Cc2c(C)[nH]n(-c3nc4ccccc4[nH]3)c2=O)cc1,14.1µM*,18.3,?,9.2µM*,?,10.3µM*
Cc1ccc(Sc2c(C=O)c3ccccc3n2C)cc1,32.0%,?,5.8µM*,?,?,?
C=C1C(=O)O[C@@H]2C[C@@H](C)[C@@H]3C=CC(=O)[C@@]3(C)[C@@H](OC(C)=O)[C@H]12,1.26µM*,?,?,0.651µM*,1.26µM*,0.82µM*
COc1ccc(C)cc1NC(=O)CCC(=O)Nc1nnc(C2CCCCC2)s1,0.8%,45.1,2.4%,-6.6%,-4.1%,-2.6%
CC(C)n1c(-c2cccnc2)nc2cnccc21,-7.3%,29.8,13µM*,-18.6%,2.7%,?
COc1cccc(CNC(=O)Nc2cn(CC(C)C)c(=O)c3ccccc23)c1,/,/,/,?,/,-24.5%
COc1ccc(-c2noc(CN(C)S(=O)(=O)c3ccccc3)n2)cc1OC,/,-10.0,/,?,/,16.4µM*
CCN1CNC(=S)N(c2cc(C)ccc2C)C1,?,-10.6,6.1%,4.1%,-28.5%,-27.0%
COc1cccc(CSc2nc3n(n2)C(CC(C)C)C(C(=O)Nc2ccccc2OC)=C(C)N3)c1 (stereo unspecified),/,/,/,13µM*,/,18.4µM*
COc1ccnc(Oc2ccccc2)c1C(=O)N/C=N/OCc1ccccc1,1.3%,-3.2,?,?,3.7%,-7.9%
O=S(=O)(c1ccc(Br)cc1F)N1CCCCC1CCO (stereo unspecified),/,59.1,/,-6.9%,/,7.0%
CCn1c(C)nc2cc(C(=O)NNC(=O)CN(C)S(=O)(=O)c3ccc(NC(C)=O)cc3)ccc21,/,-4.0,?,-8.3%,/,16.3%
Cc1ccc(OCCN2CCC2(C)C(=O)Nc2ccc3c(c2)OCO3)cc1 (stereo unspecified),/,-19.0,/,-25.0%,/,-25.2%
O=C(c1ccco1)N1CCN(C(=O)c2cc(-c3ccncc3)nc3ccc(Br)cc23)CC1,/,0.0,/,9.2µM*,/,20.6µM*
O=c1ccc(-c2ccc(S(=O)(=O)Nc3ccc(F)cc3)o2)n[nH]1,-10.9%,-9.0,6.9%,2.2%,3.4%,-15.1%
CCOc1ccc(Oc2ccccc2NC(=O)CN2C(=O)NC3(CCCC3)C2=O)cc1,/,0.5,11.7%,?,/,?
Cc1ccc(-n2ncc3c(=O)n(-c4ccc(C)c(C)c4)c(C)nc32)cc1,1.3%,0.0,-7.6%,18.4µM*,?,?
Cc1cc(=O)n2[nH]c(-c3ccc(Cl)cc3)cc2n1,?,4.1,?,20.6µM*,?,18.4µM*

# High-throughput results from PubChem BioAssay.
